Test results: PubChem BioAssay (NCI)
Compounds without any hit were thinned out: in the full panel of roughly 83,000, 20% have a hit.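 96-well plates, one dose, 48 hours. Percent growth reported; active if below 10.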 Calls of active or inactive are those of the source.

System: SNB-75 CNS
Experiment: NCI-60 one-dose screen, 48 h (100 = growth as untreated, 0 = no growth, -100 = all killed)
Conditions: 10 µM unless noted

SMILES	growth
Brc1ccc(-c2n(Cc3ccc4ccccc4c3)c(-c3ccccc3)c(-c3ccccc3)[n+]2Cc2ccc3ccccc3c2)cc1	-97.9% (active)
O=C1CCCc2cc(OCC(=O)N3CCCCC3)ccc2N1	101% (inactive)
COc1cc2c3c(n(CCCN4CCC[C@@H]4CO)c(=O)c2cc1OC)-c1cc2c(cc1C3=O)OCO2	-83.4% (active)
CC(=O)c1c(N)c(C#N)cn1-c1ccc(Cl)cc1Cl	90.5% (inactive)
Cc1ccc(C2CC(c3ccc(S(=O)(=O)NCCNc4nc(Nc5ccc(F)cc5)nc(N(C)C)n4)cc3)=Nc3c(N)nc(N)nc3N2)cc1 (stereo not drawn)	77.7% (inactive)
Cc1ccc(C(=O)C(c2c[nH]c3ccccc23)c2c[nH]c3ccccc23)cc1	70.1% (inactive)
COc1cc(-c2nc3ccc(C)cc3[nH]2)ccc1OCc1nnc(-c2ccc(Br)cc2)o1	85.7% (inactive)
Nc1nnc(-c2c[nH]c3ccc(Br)cc23)c(-c2c[nH]c3ncc(Br)cc23)n1	50.2% (inactive)
Cc1ccc(-c2nc(C#N)c(S(=O)(=O)N3CCN(S(=O)(=O)c4ccc(Cl)cc4)CC3)o2)cc1	86.3% (inactive)
CCOC(=O)C1=C(N)N(c2ccccc2)C2=C(C(=O)CC(C)(C)C2)C1c1ccccc1Cl (stereo not drawn)	66.3% (inactive)
Cc1ccc(C(=O)NN2C(=O)/C(=C/C=C/c3ccc([N+](=O)[O-])o3)SC2=S)cc1	-85% (active)
CCCS(=O)(=O)N1CCCC(C(=O)Nc2nc3ccc(NC(=O)c4ccc(F)c(OC)c4F)cc3s2)C1 (stereo not drawn)	64.1% (inactive)
O=C1CC(Sc2n[nH]c(-c3ccncc3)n2)C(=O)N1c1ccc(Br)cc1 (stereo not drawn)	106% (inactive)
COc1ccc(NC(=O)Nc2ccc(OCc3ccc(F)cc3)cc2)cc1	63.6% (inactive)
COc1ccc(/C=C/c2nc3ccccc3n3c(-c4ccc(Cl)cc4)nnc23)cc1	61.2% (inactive)
CC1(C)CC[C@]2(C(=O)O)CC[C@]3(C)C(=CCC4[C@@]5(C)C[C@@H](O)[C@@H]6OC(c7ccccc7Br)OC[C@@]6(C)C5CC[C@]43C)C2C1 (stereo partly drawn)	48.1% (inactive)
CC(=O)OCC1OC(OC2C(COC(C)=O)OC(n3cc(COc4ccc5ccc(=O)oc5c4)nn3)C(OC(C)=O)C2OC(C)=O)C(OC(C)=O)C(OC(C)=O)C1OC(C)=O (stereo not drawn)	69.2% (inactive)

SMILES	growth
COc1ccc(Cc2nn(CC(=O)N/N=C/c3ccc(F)cc3)c(=O)c3c(C)noc23)cc1	-17.4% (active)
O=C(c1ccccc1)C(c1c[nH]c2ccccc12)c1c[nH]c2ccccc12	72.4% (inactive)
N=C1N=C(SCc2nc3ccccc3[nH]2)NC(=O)/C1=C/c1ccc(Cl)cc1	106% (inactive)
Cn1cc(-c2cc3nc(-c4c[nH]c5ccc(Cl)cc45)cc(N)n3n2)c2ccccc21	-67.5% (active)
CC1(C)CC[C@]2(C(=O)O)CC[C@]3(C)C(=CCC4[C@@]5(C)C[C@@H](O)[C@@H]6OC(c7ccco7)OC[C@@]6(C)C5CC[C@]43C)C2C1 (stereo partly drawn)	72.2% (inactive)
COc1ccc(C2CC(c3ccc(S(=O)(=O)NCCNc4nc(Nc5ccc(F)cc5)nc(N(C)C)n4)cc3)=Nc3c(N)nc(N)nc3N2)cc1 (stereo not drawn)	92.7% (inactive)
O=C(Nc1ccccc1)N1CCN(c2cc(-c3cn(-c4ccccc4)nc3-c3cccc(O)c3)ccn2)CC1	101% (inactive)
CNS(=O)(=O)c1ccc(Nc2ccc(C(F)(F)F)cc2)c(-c2cn(C)cn2)c1	90.9% (inactive)
CCS(=O)(=O)N1CCCC(C(=O)Nc2nc3ccc(NC(=O)c4ccc(F)c(OC)c4F)cc3s2)C1 (stereo not drawn)	62.5% (inactive)
COc1ccc(CCC2c3c(cc4c(c3OC)OCO4)CCN2C)cc1 (stereo not drawn)	2.42% (active)
Nc1nc(-c2ccccc2)c(N=Nc2ccc([N+](=O)[O-])cc2Cl)s1	85.7% (inactive)
CN(C)c1nc(NCCNS(=O)(=O)c2ccc(C3=Nc4c(N)nc(N)nc4NC(c4ccccc4)C3)cc2)nc(Nc2ccc(F)cc2)n1 (stereo not drawn)	62.5% (inactive)
N/C(=N\c1nc2ccccc2s1)NC(=O)Nc1ccc(Cl)cc1Cl	-68.8% (active)
CCCCn1c(O)c(N=Nc2nc(-c3cc4ccccc4oc3=O)cs2)c2cc(Br)ccc21	102% (inactive)
Cc1cccc(-c2nc(Nc3cccc(S(N)(=O)=O)c3)c3ccccc3n2)c1	80.3% (inactive)
Cn1cc(-c2cc(N)n3nc(-c4cn(C)c5ccccc45)cc3n2)c2cc(Br)ccc21	-35.7% (active)
